The results in this text go back to PubChem BioAssay (NCATS).

Structures are written as SMILES. A number with no mark means an inactive call. Records with an inconclusive call do not appear. Activity calls are given as the source filed them. Calls come from the whole dose curve; as a rule, active = well fitted curve in the direction sought with a large enough effect; inconclusive = small, poorly fitted or top-dose-only effect, or another doubt; inactive = no such curve, though single readings can be large; an effect the other way counts as inactive or inconclusive.

Assay [1] in a line: Cell Viability - H-4-II-E (AID 543). Note: nearly all actives have a fitted effect of over 35% in size. Note: potency is the fitted concentration of half-maximal effect. The gist of the method:
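Rat hepatoma H-4-II-E cells (1500/well) were plated, incubated 5 hr at 37 °C, then exposed to compounds for 40 hr at 37 °C. Cellular ATP was read by CellTiter-Glo luminescence; AC50 came from Hill-equation fits of concentration-response data.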

Assay [2] is described as follows: Cell Viability - SH-SY5Y (AID 544). Note: nearly all actives have a fitted effect of over 55% in size. Note: potency is the fitted concentration of half-maximal effect. The note with it: SH-SY5Y neuroblastoma cell viability; viability change, negative = cytotoxic: at 92.2 µM (top of the series). The gist of the method:
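Human neuroblastoma SH-SY5Y cells (1500/well) in complete medium were exposed to compounds for 40 hr at 37 °C; intracellular ATP was then quantified by CellTiter-Glo luminescence after 20 min at room temperature. AC50 came from Hill-equation concentration-response fits.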

A short description of assay [3]: Cell Viability - Renal Proximal Tubule (AID 545). Note: nearly all actives have a fitted effect of over 40% in size. Note: potency is the fitted concentration of half-maximal effect. The gist of the method: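 Primary rat renal proximal tubule cells (1000/well) were treated with compounds for 40 hr at 37 °C in complete medium. Intracellular ATP was measured by CellTiter-Glo luminescence, and AC50 values came from Hill-equation fits of concentration-response data.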
A short description of assay [4]: Cell Viability - Mesenchymal (AID 546).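 Note: cells exposed to compound for 40 hours before reading.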 Note: potency is the fitted concentration of half-maximal effect. The gist of the method:
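Normal human renal glomerulus-derived kidney mesenchymal cells, 1000 per well in complete medium, were treated with compounds for 40 hr at 37 °C. Viability was read as intracellular ATP by CellTiter-Glo luminescence; AC50 values came from Hill-equation fits of qHTS concentration-response data.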

Assay [5] in a line: Cellular Toxicity (caspase-3) HepG2 (AID 654).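 For caspase-3 activation: cells exposed to compound for 16 hours before reading; 0% = DMSO alone and 100% = caspase signal from 100 µM tamoxifen.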 Note: potency is the fitted concentration of half-maximal effect. The gist of the method:
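HepG2 cells (1500/well) in complete medium were treated with compounds for 16 hr at 37 °C. Caspase-3/7 activity was then read as luminescence from peptide-aminoluciferin cleavage. AC50 came from Hill fits, normalized to DMSO and 100 uM tamoxifen.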

Assay [6] is described as follows: Cellular Toxicity (caspase-3) HUV-EC-C (AID 656). The gist of the method: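 HUV-EC-C endothelial cells, 1000/well, were pre-incubated 5 hr at 37°C, then exposed to compounds for 16 hr at 37°C. Caspase-Glo 3/7 luminescence was read after 20 min at room temperature. AC50 came from Hill fits, normalized to DMSO and 100 uM tamoxifen.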
Assay [7] is described as follows: Cellular Toxicity (caspase-3) SHSY5Y (AID 657). The gist of the method: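 SH-SY5Y human neuroblastoma cells (1500/well) were treated with compounds for 16 h at 37 °C, then Caspase-Glo 3/7 luminescence was read after 1 h at room temperature. Data normalized to DMSO and 10 uM staurosporine; AC50 from Hill fits.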
Assay [8] can be described thus: Cellular Toxicity (caspase-3) MRC-5 (AID 659).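 Note: 0% = DMSO basal and 100% = 10 µM staurosporine.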 The gist of the method:
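Luminescence from caspase-cleaved aminoluciferin substrate (Caspase-Glo 3/7, 1 hr RT) reports caspase 3/7 activity in MRC-5 lung fibroblasts after 16 hr compound exposure. Normalized to DMSO basal and 10 uM staurosporine as 100%; AC50 from Hill fits.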

Assay [9] in a line: Cellular Toxicity (caspase-3) Mesangial (AID 660).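 Note: cells exposed to compound for 16 h before the caspase read.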 Particulars: mesangial cells, normalized: DMSO 0%, 100 µM tamoxifen 100%; at 91.7 µM (top of the series). The gist of the method: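 Human renal glomerular mesangial cells (1000/well) were treated with compounds for 16 h at 37 °C in complete medium, then caspase 3/7 activity was read by Caspase-Glo luminescence. Data were normalized to DMSO and 100 uM tamoxifen; AC50 from Hill fits.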

Assay [10] can be described thus: Cellular Toxicity (caspase-3) SK-N-SH (AID 661).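 Note: 0% = DMSO basal and 100% = 10 µM staurosporine.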 The gist of the method: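 SK-N-SH human neuroblastoma cells (1500/well) were treated with compounds for 16 hr at 37 °C in complete medium; caspase 3/7 activity was read by Caspase-Glo luminescence. AC50 came from Hill fits of data normalized to DMSO and 10 uM staurosporine.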
A short description of assay [11]: Cellular Toxicity (caspase-3) H-4-II-E (AID 663).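 Note: cells exposed to compound for 16 hr before readout.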 The note with it: H-4-II-E rat hepatoma, scaled: DMSO 0%, 100 µM tamoxifen 100%; at 92.2 µM (top of the series). The gist of the method:
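Luminescence from caspase-cleaved aminoluciferin substrate, read 20 min after reagent addition, reports caspase 3/7 activation in rat H-4-II-E cells after 16 hr compound exposure. Normalized to DMSO (basal) and 100 uM tamoxifen (100%); AC50 from Hill fits.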

Assay [12] in a line: Cellular Toxicity (caspase-3) Hek293 (AID 664).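 Note: cells exposed to compound for 16 h at 37 °C before readout.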 The note with it: HEK293 caspase-3 activation, DMSO = 0%, 100 µM tamoxifen = 100%; at 92.2 µM (top of the series). The gist of the method:
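HEK293 cells were exposed to compounds in complete medium for 16 hr at 37 °C, then caspase-3/7 activity was read by Caspase-Glo 3/7 luminescence after 20 min at room temperature. Data normalized to DMSO and 100 uM tamoxifen; AC50 from Hill fits.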

The nature of assay [13]: Cellular Toxicity (caspase-3) N2a (AID 665).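 Note: compound exposure lasted 16 h at 37 °C before readout.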 The gist of the method:
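Mouse N2a neuroblastoma cells (1500/well) were treated with compounds for 16 h at 37 °C, then caspase-3/7 activity was read by Caspase-Glo luminescence after 1 h at room temperature. Data were normalized to DMSO and 10 uM staurosporine; AC50 from Hill fits.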

A short description of assay [14]: Cellular Toxicity (caspase-3) NIH 3T3 (AID 666). The gist of the method:
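Mouse NIH 3T3 fibroblasts (1000 cells/well) were treated with compound for 16 hr at 37°C in complete medium; caspase-3/7 activity was read by Caspase-Glo luminescence. Normalized to DMSO and 100 uM tamoxifen; AC50 from Hill fits.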

Assay [15] can be described thus: Cellular Toxicity (caspase-3) Renal Proximal Tubule (AID 667).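 For caspase-3 activation: 0% = DMSO basal and 100% = 10 µM staurosporine.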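 Note: cells exposed to compound for 16 hours at 37 °C before detection.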 Note: potency is the fitted concentration of half-maximal effect. Particulars: Potency: caspase-3 activation. The gist of the method:
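Primary rat proximal tubule cells, 1000/well, 5 h plating at 37 °C, then compound 16 h at 37 °C. Caspase-Glo 3/7 reagent, 1 h RT, luminescence. Normalized to DMSO (basal) and 10 uM staurosporine (100%); Hill-fit AC50.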

Assay [16] addresses Cytochrome P450 3A4 (Homo sapiens) (UniProt P08684). Kind of assay: qHTS Assay for Inhibitors and Substrates of Cytochrome P450 3A4 (AID 884). Note: % is set by controls: 0 for no effect and ±100 for the full control effect; nearly all actives have a fitted effect of over 50% in size. The gist of the method:
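20 nM human CYP3A4 with 25 uM Luciferin-PPXE (at KM) in 200 mM KPO4, preincubated 10 min with compound; NADPH regeneration started a 60 min RT reaction. Luciferin detected by luminescence, normalized to 57 uM ketoconazole as full inhibition.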
On the technique in general: Quantitative high-throughput screening tests each substance at several concentrations.

Assay [17] in a line: Cell Viability - LYMP2-001 (AID 921).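 Note: 0% = DMSO only and full inhibition = tetraoctylammonium bromide control wells; nearly all actives have a fitted effect of over 70% in size.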 The gist of the method:
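Human lymphoblastoid cells (Coriell), 2500 per well, were preincubated 5 hr at 37 C, then exposed to compounds in complete medium for 24 hr at 37 C. Cellular ATP was read by CellTiter-Glo luminescence; AC50 from Hill fits of concentration-response data.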

The nature of assay [18]: Cellular Toxicity (caspase-3) Jurkat (AID 655).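 Note: cells exposed to compound for 16 h at 37 °C before reading.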 The note with it: Jurkat caspase-3 activation, luminescence; caspase-3 activation: at 92.2 µM (top of the series), DMSO = 0%, tamoxifen = 100%. The gist of the method: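 Jurkat cells (5000/well) in complete medium were treated with compounds for 16 hr at 37 °C, then Caspase-Glo 3/7 luminescence was read after 20 min at room temperature. Data normalized to DMSO (basal) and 100 uM tamoxifen (100%); AC50 from Hill fit.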

The nature of assay [19]: Cellular Toxicity (caspase-3) BJ (AID 658).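 Note: 0% = DMSO basal and 100% = 10 µM staurosporine.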 The gist of the method:
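Luminescent aminoluciferin-substrate cleavage reports caspase 3/7 activity in normal human BJ fibroblasts after 16 hr compound exposure at 37 °C. Normalized to DMSO (basal) and 10 uM staurosporine (100%); AC50 from Hill fit of concentration-response.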

Assay [20] concerns the target Cytochrome P450 3A4 (Homo sapiens) (UniProt P08684). In words: qHTS Assay for Activators of Cytochrome P450 3A4 (AID 885). Note: nearly all actives have a fitted effect of over 65% in size. The gist of the method:
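Human CYP3A4 (20 nM) with Luciferin-PPXE at 25 uM (its KM) in 200 mM KPO4; 10 min compound preincubation, then NADPH regeneration and 60 min reaction at RT. Luciferin read by luminescence; normalized to 57 uM ketoconazole full inhibition.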

Cytochrome P450 3A4 (Homo sapiens), sequence (P08684 whole entry, looked up): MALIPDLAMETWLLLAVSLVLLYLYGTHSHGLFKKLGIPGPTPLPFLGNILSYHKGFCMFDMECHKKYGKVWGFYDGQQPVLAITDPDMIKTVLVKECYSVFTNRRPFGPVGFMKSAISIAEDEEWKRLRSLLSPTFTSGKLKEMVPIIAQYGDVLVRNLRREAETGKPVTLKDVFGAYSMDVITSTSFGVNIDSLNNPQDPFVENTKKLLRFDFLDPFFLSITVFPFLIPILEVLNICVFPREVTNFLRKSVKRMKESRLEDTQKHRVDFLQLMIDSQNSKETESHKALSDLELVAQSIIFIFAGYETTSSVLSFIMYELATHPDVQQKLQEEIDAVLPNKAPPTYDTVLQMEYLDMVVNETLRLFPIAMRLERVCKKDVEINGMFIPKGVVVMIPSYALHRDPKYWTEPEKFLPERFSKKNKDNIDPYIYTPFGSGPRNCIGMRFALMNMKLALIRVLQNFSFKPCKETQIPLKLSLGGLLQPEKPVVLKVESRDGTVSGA

Regarding `O=C1CCCCC1`, the Potency entry in assay [1], in assay [2], in assay [3], in assay [4], in assay [5] and in [15] was “inactive” throughout. The Potency result in [16] and in assay [17] was “inactive” in each case. The result in assay [6], in assay [7], in assay [8], in [10], in assay [13] and in [14] was inactive. The caspase-3 activation in assay [9] is 1.1%; in [11], 0.476%; in assay [12] it was 0.988%.

For the compound `CC(C)c1ccccc1`, the Potency result in assay [1], in assay [2], in [3], in assay [4], in assay [5] and in assay [15] was “inactive” throughout. In addition, the Potency entry in assay [16] and in assay [17] was “inactive” each time. In addition, the compound was called inactive in assay [6], in [7], in assay [8], in [10], in assay [13] and in assay [14]. Moreover, the caspase-3 activation in [9] is -1.25%; in assay [11], 0.504%; in assay [12], -0.725%.

On to `CCC(=O)/C=C/C1C(C)=CCCC1(C)C` (configuration not stated), for which the Potency entry in [1], in assay [2], in assay [3], in [5], in assay [15] and in assay [17] was “inactive” throughout. Moreover, the caspase-3 activation in assay [18] was 2.94%; in [11] it was 2.63%; in assay [12], 2.12%. Moreover, the result in assay [6], in assay [7], in [19], in assay [10], in assay [13] and in [14] was inactive. The compound was called inactive in assay [20].

For `c1ccc2[nH]cnc2c1`, the Potency result in assay [1], in [2], in assay [3], in [5], in assay [15] and in assay [16] was “inactive” in each case. Moreover, the Potency entry in assay [17] is “inactive”. The caspase-3 activation in [18] was 1.18%; in assay [9] it was 0.6%; in assay [11], -0.984%; in assay [12], -0.791%. Besides, the call in assay [6], in [7], in [19], in assay [8], in [10] and in assay [13] was inactive. The compound was classed as inactive in assay [14].

Consider `CC1=C(/C=C/C(C)=C/C=C/C(C)=C\C=O)C(C)(C)CCC1`, for which the Potency in assay [1] was 12.6 µM (active); in assay [2], 20 µM (active); in assay [3], 12.6 µM (active); in [4], 12.6 µM (active); in assay [5], 63.1 µM (active); in [15] it was 31.6 µM (active). In addition, the compound was classed as inactive in assay [19] and in assay [20]. The caspase-3 activation in assay [9] is 90.3% (active); in [11], 113% (active).

Take `c1ccc2c(c1)Oc1ccccc1S2`: the Potency entry in [1], in [2], in assay [3], in [4], in assay [5] and in assay [15] was “inactive” throughout. Also, the Potency result in assay [16] and in [17] was “inactive” throughout. In addition, the result in assay [7], in assay [19], in [8], in assay [10], in assay [13] and in [14] was inactive. Also, the caspase-3 activation is -0.346% in assay [9], -0.0621% in assay [11] and -0.379% in assay [12].

On to `COC(=O)c1ccccc1`, for which the Potency result in assay [1], in assay [2], in [3], in assay [5], in assay [15] and in [16] was “inactive” each time. Besides, the Potency entry in assay [17] was “inactive”. Further, the caspase-3 activation in assay [18] was 2.94%; in [9] it was 0.596%; in assay [11], 3.83%; in assay [12], -1.66%. The compound was classed as inactive in assay [6], in [7], in [8], in assay [13] and in assay [14].

For `COC(=O)CCCC(=O)OC`, the Potency entry in [1], in assay [2], in assay [3], in assay [5], in assay [15] and in [17] was “inactive” each time. Further, the caspase-3 activation was 0.321% in assay [18], -0.518% in [9], -0.182% in assay [11] and -0.162% in assay [12]. The call in assay [6], in [7], in assay [19], in assay [10], in assay [13] and in assay [14] was inactive.
